The list is not random: actives were taken first. Their share in the collection is about 22%.
CYP2C19 activ: activators of human cytochrome P450 2C19. P33261. recombinant CYP2C19, luciferin-H EGE luminescence; stronger effect = higher value; 0 = fully inhibited enzyme, 1 = untreated enzyme. activation factor at 5 µM. 96,000 tested, under 10 active;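 active means activation factor of at least 2 at 5 µM in the primary screen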;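 further: 0 = wells with 2.5 mM tranylcypromine and 1 = vehicle-only wells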
CYP2C9 activ: CYP2C9 (human) activation; P11712; recombinant CYP2C9, luciferin-H conversion, luminescence; stronger effect = higher value; factor 1 = untreated enzyme, 0 = blocked; activation factor at 5 µM; hit rate 1.4% among 96,000; AID 1024;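 active means activation factor of 2 or more for CYP2C9 at a 5 µM dose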;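 further: 0 = sulfaphenazole-blocked wells and 1 = vehicle-only wells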
Target sequence (P11712 whole entry, looked up): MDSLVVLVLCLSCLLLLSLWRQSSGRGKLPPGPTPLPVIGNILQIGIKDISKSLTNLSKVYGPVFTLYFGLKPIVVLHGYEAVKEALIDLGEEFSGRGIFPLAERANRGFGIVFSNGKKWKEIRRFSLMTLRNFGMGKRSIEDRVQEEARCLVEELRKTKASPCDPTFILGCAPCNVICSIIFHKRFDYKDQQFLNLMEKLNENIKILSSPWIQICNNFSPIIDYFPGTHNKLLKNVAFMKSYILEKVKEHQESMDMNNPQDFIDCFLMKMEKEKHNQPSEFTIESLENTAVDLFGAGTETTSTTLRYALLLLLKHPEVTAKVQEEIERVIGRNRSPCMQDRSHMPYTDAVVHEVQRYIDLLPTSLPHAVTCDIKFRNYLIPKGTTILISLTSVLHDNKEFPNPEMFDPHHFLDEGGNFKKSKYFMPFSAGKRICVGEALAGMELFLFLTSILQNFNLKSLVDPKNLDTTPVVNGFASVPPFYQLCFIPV
Measles CPE: protection of cells from measles virus. Measles virus-infected cells, CPE protection, absorbance. protection (pct of control), % at 4 µM. hit rate 1.5% among 140,000; in the data active means protection mostly above about 24%, no sharp cut-off; inactive means mostly below about 26%
CYP2C9 inh: human CYP2C9 inhibition | P11712 | CYP2C9 Supersomes, luciferin-H conversion, luminescence | inhibition, % at 5 µM | hit rate 20% among 96,000;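 active means blocking of liver enzyme CYP2C9 beyond about 50% at 5 µM, limit read from the data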
CYP2C19 inhib: human CYP2C19 inhibition; P33261; CYP2C19 Supersomes, luciferin-H EGE luminescence, 30 min; inhibition, % at 5 µM; hit rate 21% among 96,000; AID 778;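 active means CYP2C19 inhibition above a set limit at 5 µM in the primary screen, cut at about 50% in these data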;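 further: plate controls were negative control wells for no effect and 2.5 mM tranylcypromine positive control for full effect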
The depositor's hits bear a star.

Results for CC(=Nc1ccc(C)c(C)c1)C1=C(O)CCC1=O ?
CYP2C19 activ: 0.5; CYP2C9 activ: 0.7; Measles CPE: 7; CYP2C9 inh: 34; CYP2C19 inhib: 54*

How did CCOC(=O)c1c(Cc2cccc(Cl)c2)c[nH]c1C do in these assays?
Measles CPE: 13

Results for O=C(Nc1cc(Cl)cc(Cl)c1)c1cccc(OC(F)F)c1 ?
CYP2C19 activ: 0.8; CYP2C9 activ: 0.7; Measles CPE: 7; CYP2C9 inh: 34; CYP2C19 inhib: 16

What do the screens show for `Cc1ccc(S(=O)(=O)NNC(=O)C2CCN(Cc3ccccc3)CC2)cc1`?
Measles CPE: 4

Results for COc1ccc(NC(=O)CCN2C(=O)c3ccccc3S2(=O)=O)cc1 ?
CYP2C19 activ: 1; CYP2C9 activ: 0.8; Measles CPE: 29; CYP2C9 inh: 17; CYP2C19 inhib: 4

Results for CCC(=O)Nc1c(OC(=O)CC)ccc2c(C)cc(=O)oc12 ?
Measles CPE: 7

What do the screens show for `CC(=O)c1ccc(Oc2ccc(C(=O)c3ccc(C)c(C)c3)cc2[N+](=O)[O-])cc1`?
Measles CPE: 4

How did O=C(CN1C(=O)NC2(CCCCCCC2)C1=O)NC1CCCc2ccccc21 (configuration not stated) do in these assays?
Measles CPE: 7

What do the screens show for `CCn1cc(Br)c(C(=O)Nc2ccc(Cl)c(Cl)c2)n1`?
Measles CPE: 16

What do the screens show for `COc1ccc(C2SCCN2S(=O)(=O)c2ccc(NC(C)=O)cc2)cc1` (configuration not stated)?
CYP2C19 activ: 0.5; CYP2C9 activ: 0.6; Measles CPE: 14; CYP2C9 inh: 43; CYP2C19 inhib: 55*

What do the screens show for `COc1ccc(C(=O)Nn2c(SCC(=O)NCc3ccccc3)nc3ccccc3c2=O)cc1`?
CYP2C19 activ: 0.9; CYP2C9 activ: 0.3; Measles CPE: 11; CYP2C9 inh: 74*; CYP2C19 inhib: 5

What do the screens show for `Cc1cc(N(C(=O)c2ccco2)C(C(=O)NC2CCCCC2)c2ccccc2)ccc1-n1cnnn1` (configuration not stated)?
CYP2C19 activ: 0.4; CYP2C9 activ: 0.1; Measles CPE: 6; CYP2C9 inh: 92*; CYP2C19 inhib: 56*

How did O=c1c(-c2ccc3c(c2)OCCO3)coc2cc(O)cc(O)c12 do in these assays?
CYP2C19 activ: 0.9; CYP2C9 activ: 2.4*; Measles CPE: 15; CYP2C9 inh: -141; CYP2C19 inhib: 12

How did CCN1C(=O)/C(=C2\C=Cc3ccccc3N2CC)SC1=S do in these assays?
CYP2C19 activ: 0.5; CYP2C9 activ: 0.9; Measles CPE: 9; CYP2C9 inh: 13; CYP2C19 inhib: 55*

How did CCCc1cc(NCC2CCCO2)n2c(nc3ccccc32)c1C#N (configuration not stated) do in these assays?
CYP2C19 activ: 1; CYP2C9 activ: 0.4; Measles CPE: 13; CYP2C9 inh: 60*; CYP2C19 inhib: 2

What do the screens show for `Nc1cccc(Nc2nc(OC(C(F)(F)F)C(F)(F)F)nc(OC(C(F)(F)F)C(F)(F)F)n2)c1`?
CYP2C19 activ: 0.9; CYP2C9 activ: 0.8; Measles CPE: 42*; CYP2C9 inh: 19; CYP2C19 inhib: 6

How did O=C(CCc1ccccc1)Nc1ccncc1 do in these assays?
CYP2C19 activ: 0.1; CYP2C9 activ: 0.2; Measles CPE: 13; CYP2C9 inh: 83*; CYP2C19 inhib: 86*

Results for CC1(C)OC2OC(C(=O)N/N=C/c3cc(Br)ccc3O)C3OC(C)(C)OC3C2O1 (configuration not stated) ?
Measles CPE: 4

Results for COCCNC(=O)C1CC(=O)N(CCc2ccccc2)C1 (configuration not stated) ?
CYP2C19 activ: 0.8; CYP2C9 activ: 1.1; Measles CPE: 6; CYP2C9 inh: -13; CYP2C19 inhib: 22

Results for Cc1ccc(CS(=O)(=O)CCC(=O)NCCCN2CCCC2=O)cc1 ?
CYP2C19 activ: 1.1; CYP2C9 activ: 1; Measles CPE: 5; CYP2C9 inh: -5; CYP2C19 inhib: -7

Results for CCOC(=O)c1c(C)[nH]c(C(=O)CSc2nc(C)cc(C)n2)c1C ?
Measles CPE: 4

What do the screens show for `COC(=O)C(Cc1cnc(Cl)s1)(C(=O)OC)c1ccc(C(F)(F)F)cc1[N+](=O)[O-]`?
CYP2C19 activ: 0.1; CYP2C9 activ: 0.5; Measles CPE: 5; CYP2C9 inh: 51*; CYP2C19 inhib: 87*

Results for CCn1c(SCc2cccc(C)c2)nnc1-c1ccc(C)cc1 ?
CYP2C19 activ: 0.1; CYP2C9 activ: 0.9; Measles CPE: 30; CYP2C9 inh: 10; CYP2C19 inhib: 86*

What do the screens show for `COC(=O)C(C(=O)Nc1ccccc1C)C1CCCC1` (configuration not stated)?
CYP2C19 activ: 0.4; CYP2C9 activ: 0.9; Measles CPE: 6; CYP2C9 inh: 9; CYP2C19 inhib: 64*

How did CCn1c2ccccc2c2cc(NC(=O)CSc3nnc(-c4ccc(OC)cc4)n3N)ccc21 do in these assays?
CYP2C19 activ: 0.8; CYP2C9 activ: 0.8; Measles CPE: 5; CYP2C9 inh: 24; CYP2C19 inhib: 18

Results for Cc1nn(-c2ccccc2)c(Oc2ccc(F)cc2)c1/C=N/n1cnnc1 ?
CYP2C19 activ: 0.4; CYP2C9 activ: 0.4; Measles CPE: 4; CYP2C9 inh: 60*; CYP2C19 inhib: 56*

Results for Clc1ccc(-n2c(SCc3nc4ccccc4[nH]3)nnc2-c2ccncc2)cc1 ?
CYP2C19 activ: 0; CYP2C9 activ: 0.2; Measles CPE: 11; CYP2C9 inh: 84*; CYP2C19 inhib: 99*

Results for Clc1ccc(OCc2nc(-c3ccccn3)n[nH]2)cc1 ?
CYP2C19 activ: 0.3; CYP2C9 activ: 0.5; Measles CPE: 6; CYP2C9 inh: 51*; CYP2C19 inhib: 65*

What do the screens show for `CCOc1ccc(C2c3c(oc4ccccc4c3=O)C(=O)N2CCCN2CCOCC2)cc1` (configuration not stated)?
CYP2C19 activ: 0.9; CYP2C9 activ: 1; Measles CPE: 10; CYP2C9 inh: 3; CYP2C19 inhib: 13

How did CC1(C(=O)N(CC(=O)NC2CCCC2)Cc2ccco2)CC(=O)N=C2C=CC=CN21 (configuration not stated) do in these assays?
CYP2C19 activ: 1.1; CYP2C9 activ: 1.1; Measles CPE: 12; CYP2C9 inh: -8; CYP2C19 inhib: -5

How did c1coc(-c2nnc3sc(-c4cccs4)nn23)c1 do in these assays?
CYP2C19 activ: 0.4; CYP2C9 activ: 0.5; Measles CPE: 5; CYP2C9 inh: 45; CYP2C19 inhib: 64*

What do the screens show for `COCCOC(=O)c1[nH]c2c(c1C)C(=O)CC(c1ccc(F)cc1)C2` (configuration not stated)?
CYP2C19 activ: 0.2; CYP2C9 activ: 0; Measles CPE: 11; CYP2C9 inh: 98*; CYP2C19 inhib: 83*
